Test results as given in the supplement of paper PMC3334620.
The full ranking holds about 33,000 sequences; the median of “E-score (-0.5 to 0.5)” is about -0.016, and the highest 2% start at about 0.31. Many of the other results were omitted from the sample, so the highest values are more common in it than they were.

What follows are sequences tested against Cst6 (UniProt P40535) (assay: PBM E-score (8-mer binding enrichment) (E-score (-0.5 to 0.5)); higher = stronger / more preferred TF binding). Conditions: protein concentration: 200 nM; construct: GST-DNA-binding domain.
Description: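 Universal 'all 10-mer' protein binding microarrays (Agilent AMADID 015681) probed with GST-tagged S. cerevisiae TFs (full-length or DBD) made by in vitro transcription/translation (PURExpress), about 100-200 nM. Bound TF was detected with fluorescent anti-GST. Each ungapped 8-mer (which stands for itself and its reverse complement) is scored by the PBM enrichment score (E-score), a modified Wilcoxon-Mann-Whitney statistic from -0.5 to +0.5, computed with the Universal PBM Analysis Suite. Scale: above 0.35 generally sequence-specific binding.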

Chain of UniProt P40535 (P40535 whole entry, the tested form may be a part): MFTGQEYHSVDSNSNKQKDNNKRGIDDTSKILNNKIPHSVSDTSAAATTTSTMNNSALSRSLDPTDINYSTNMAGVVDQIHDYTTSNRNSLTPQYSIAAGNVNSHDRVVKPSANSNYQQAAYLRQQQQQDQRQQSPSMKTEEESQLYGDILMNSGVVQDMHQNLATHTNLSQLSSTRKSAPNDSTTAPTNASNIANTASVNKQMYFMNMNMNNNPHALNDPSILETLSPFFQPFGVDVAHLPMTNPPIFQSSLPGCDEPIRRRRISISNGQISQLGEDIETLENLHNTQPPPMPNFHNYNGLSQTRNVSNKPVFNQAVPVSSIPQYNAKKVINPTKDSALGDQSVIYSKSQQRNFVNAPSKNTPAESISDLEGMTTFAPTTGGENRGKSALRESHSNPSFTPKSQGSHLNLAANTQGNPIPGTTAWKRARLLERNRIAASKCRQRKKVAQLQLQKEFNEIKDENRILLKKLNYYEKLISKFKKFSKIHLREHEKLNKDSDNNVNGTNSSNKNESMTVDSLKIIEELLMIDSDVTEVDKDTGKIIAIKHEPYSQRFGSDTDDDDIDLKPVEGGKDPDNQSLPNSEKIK

| Sequence | PBM E-score |
| --- | --- |
| CCTCATAA | 0.199 |
| ACGTACGT | 0.311 |
| CAGGCGAG | -0.261 |
| CTTCCTTC | -0.24 |
| AAGTCAGT | 0.0407 |
| GAATATAA | 0.111 |
| ATGACGTA | 0.498 |
| ATATGACC | 0.108 |
| ATAATATC | 0.219 |
| CACGTACA | -0.0529 |
| TAACCACA | 0.0592 |
| GAAAATTA | 0.195 |
| ATTTGTTA | 0.22 |
| ATCATCCC | 0.154 |
| AATTACAC | 0.116 |
| GGGCCGTA | 0.116 |
| AAAGGGGC | -0.196 |
| ACGGTGAG | -0.0622 |
| CAGTGTGA | 0.158 |
| ATATTTAC | 0.175 |
| ATGATAAA | 0.307 |
| CGCCAGTA | -0.0657 |
| ATCCGTGA | -0.0022 |
| GCCCAGGC | -0.318 |
| GCCGATAC | -0.136 |

| Sequence | PBM E-score |
| --- | --- |
| ACGGCGTC | 0.347 |
| CTCACCAA | 0.102 |
| GGGTGTAC | -0.185 |
| CTCCCACC | -0.335 |
| CAGATTGC | -0.0228 |
| CCAGATAG | -0.0711 |
| GTTGGGAA | -0.0904 |
| GTAGGACA | -0.0243 |
| AAGTCATC | 0.114 |
| TATCATAA | 0.144 |
| ATTACGGA | 0.154 |
| CACGGCGA | 0.21 |
| CTCAGTAC | -0.0935 |
| CTATATTC | 0.0369 |
| GACCGTCA | 0.137 |
| AGAAAGCT | 0.0476 |
| AGAGGATC | -0.18 |
| GTGTCAGA | -0.0004 |
| CTCATCAA | 0.134 |
| AATCGTCA | 0.34 |
| GACGTGAA | 0.142 |
| GAGATGAC | 0.239 |
| ATGACATA | 0.45 |
| AATGAAAG | 0.168 |
| CGACAAAA | 0.163 |

| Sequence | PBM E-score |
| --- | --- |
| ATAAGAAC | 0.248 |
| AAAAATAA | 0.292 |
| TCTTGCCA | -0.0736 |
| AACGTAAG | 0.306 |
| ATGCGGCC | 0.0608 |
| CACGCTGC | -0.246 |
| AAGCCTTA | -0.0547 |
| CGCTGACA | 0.166 |
| AACGCAAG | 0.00296 |
| GGTCACGA | 0.0109 |
| ATTGCCTA | -0.141 |
| GTGAGTTA | 0.0284 |
| TCATATAA | 0.305 |
| AGTCGTAT | -0.0183 |
| AATGATGT | 0.41 |
| ATCATTTC | 0.246 |
| TCGGACAA | 0.0914 |
| CACACAGG | 0.0469 |
| AGACGTAA | 0.371 |
| GCGTCACA | 0.417 |
| ATGACGCA | 0.485 |
| ATTGATTA | 0.308 |
| TGATCGCA | 0.0445 |
| ATCATCCA | 0.0994 |
| AGTAATAC | -0.0264 |

| Sequence | PBM E-score |
| --- | --- |
| AACGAAAT | 0.156 |
| CTCTTAAA | 0.112 |
| CGTCTACC | -0.0234 |
| CCTACGTA | 0.297 |
| AACGTCCC | -0.173 |
| CGATGACA | 0.383 |
| CAGGGCGA | -0.00562 |
| ACCACCGA | -0.145 |
| CCAGAAGG | -0.0896 |
| AATCATAG | 0.189 |
| TGATGACA | 0.368 |
| AATGCACG | 0.0682 |
| TCGCGCAA | 0.15 |
| CTCACCGA | 0.048 |
| GCGTCATA | 0.463 |
| AAACTAGT | 0.062 |
| CCAAAGCC | -0.0189 |
| ATTACCTG | 0.14 |
| AATTACGA | 0.286 |
| ATATGCAC | 0.0769 |
| AGGTCACA | -0.0345 |
| GTACGTTA | 0.124 |
| TATCATGA | 0.186 |
| ATTCAGTA | 0.164 |
| CGGAAGCA | 0.151 |

| Sequence | PBM E-score |
| --- | --- |
| AATCATGG | 0.0769 |
| CATACGCC | 0.156 |
| CCTGACGC | -0.0402 |
| TTATATAA | 0.24 |
| TCGTATCA | 0.127 |
| TATTAATA | 0.0736 |
| CGTCATGC | 0.472 |
| AACAAGAA | 0.237 |
| CAAACTCA | 0.0635 |
| AAATATCA | 0.139 |
| AGCGGCAC | 0.123 |
| AAAAAAAA | 0.317 |
| CTTACGAA | 0.119 |
| ATAGTGAC | 0.392 |
| ATGATTAG | 0.158 |
| ACCCGACT | -0.16 |
| CATACGTC | 0.405 |
| ACTTGCTC | -0.198 |
| ATGCATTA | 0.255 |
| ATTTGACA | 0.173 |
| ACGACGCA | 0.145 |
| ACGGTGAC | 0.307 |
| AGCATCAT | 0.251 |
| AGAAATTG | 0.27 |
| CACGTTAC | 0.143 |

| Sequence | PBM E-score |
| --- | --- |
| AATATATG | 0.171 |
| CAAGGTTC | -0.155 |
| AAAATGAC | 0.327 |
| ACGCGCGC | 0.175 |
| GAGATCGA | 0.0615 |
| GCGGTGAC | 0.345 |
| CAGACGCA | -0.0613 |
| AATCATCG | 0.039 |
| CACGTCAG | 0.449 |
| GCTAATTA | 0.166 |
| CACTTACA | 0.173 |
| CAAATTAA | 0.224 |
| GACGTCGC | 0.236 |
| ACACGTAG | 0.0917 |
| AAACGCCA | 0.18 |
| CCGATGAC | 0.336 |
| ATAAGTAA | 0.164 |
| GAATGATA | 0.278 |
| CAGACAGG | -0.15 |
| CAATGACA | 0.341 |
| CAAATAAC | 0.37 |
| GCAGTCGC | -0.0904 |
| CGCTGACC | -0.0695 |
| TATCACCA | 0.123 |
| AATCATCT | 0.114 |

| Sequence | PBM E-score |
| --- | --- |
| AGGAACTC | -0.0807 |
| ATTATATC | 0.327 |
| GGCGATTA | 0.188 |
| AGTACCTA | 0.00893 |
| GACGTCCA | 0.276 |
| ACTCTTGA | -0.103 |
| AACCTTAG | -0.158 |
| AGACCGTC | -0.127 |
| ACCGAGGG | -0.446 |
| ACGTAAAA | 0.354 |
| CGACCGGA | -0.305 |
| CGATTACG | 0.349 |
| CTGCTTAC | 0.00293 |
| GACGTAAA | 0.374 |
| ATCATTTA | 0.335 |
| CCAAACTC | -0.0716 |
| CCACCTCA | -0.114 |
| ATTTAAAA | 0.258 |
| ACGCCGTA | 0.349 |
| ACAGGGCG | 0.0932 |
| GCTATGAC | 0.332 |
| ACCGCAGG | -0.104 |
| GCATAACA | 0.124 |
| CAGACAGC | -0.185 |
| AGTCATGC | -0.0259 |

| Sequence | PBM E-score |
| --- | --- |
| ACGGTTCC | -0.0941 |
| AGGATCAG | -0.266 |
| GGGAAAAC | -0.0343 |
| AATTACGT | 0.462 |
| GGGACGAA | -0.214 |
| AGAGGTTC | -0.11 |
| CTATGACC | 0.193 |
| CCTGATGC | 0.0754 |
| GATGACTA | 0.171 |
| TAACTACA | 0.0421 |
| CCGTGACA | 0.15 |
| CGGCCGCC | -0.0119 |
| AAATTACT | 0.222 |
| ACCGGGAG | -0.317 |
| TCGCGCCA | -0.0121 |
| AATCCAAT | 0.139 |
| CATTTAAA | 0.279 |
| CTACATAA | -0.0447 |
| GCGCAGCC | -0.38 |
| AGTCGCAG | -0.192 |
| AATTGCCC | -0.055 |
| ATGACACC | 0.228 |
| ATGTCAGG | 0.176 |
| AAACGTAA | 0.365 |
| ATGCGTCA | 0.444 |

| Sequence | PBM E-score |
| --- | --- |
| ACATGACA | 0.274 |
| GTCATCAC | 0.409 |
| CGTCACCC | 0.466 |
| AATATTGC | 0.257 |
| TGGTGACA | 0.378 |
| ATGCCTCA | 0.11 |
| ACGATGTC | 0.0231 |
| CCGCGCGA | 0.255 |
| CTGCTCCC | -0.174 |
| ACTCAAAC | 0.158 |
| CTTCCAAC | -0.0988 |
| AGGGCTAG | -0.242 |
| GGATGCAA | -0.129 |
| AGCCGCAT | 0.338 |
| CGGTCACC | 0.0497 |
| AGCTCATA | 0.124 |
| GCTCCGCC | -0.185 |
| GGGCGGGA | -0.0359 |
| GGTTTTGA | 0.105 |
